According to publication PMC7862700, “An all-to-all approach to the identification of sequence-specific readers for epigenetic DNA modifications on cytosine”:

What was measured:
Test in all cases: DAPPL (digital affinity profiling via proximity ligation, sequencing); 10 mM Tris-HCl pH 7.5, 50 mM NaCl, 1 mM DTT, 4% glycerol, room temperature, 30 min; GST-TFs on glutathione beads, 16-mer random dsDNA library, 0.1% formaldehyde crosslink after washing; high values mean tight binding
Conditions in all cases: protein: recombinant; tags: N-terminal GST; dsDNA, one strand shown
[1] = target: T1, FLI1 (Homo sapiens, UniProt Q01543 1-452)
T1 sequence: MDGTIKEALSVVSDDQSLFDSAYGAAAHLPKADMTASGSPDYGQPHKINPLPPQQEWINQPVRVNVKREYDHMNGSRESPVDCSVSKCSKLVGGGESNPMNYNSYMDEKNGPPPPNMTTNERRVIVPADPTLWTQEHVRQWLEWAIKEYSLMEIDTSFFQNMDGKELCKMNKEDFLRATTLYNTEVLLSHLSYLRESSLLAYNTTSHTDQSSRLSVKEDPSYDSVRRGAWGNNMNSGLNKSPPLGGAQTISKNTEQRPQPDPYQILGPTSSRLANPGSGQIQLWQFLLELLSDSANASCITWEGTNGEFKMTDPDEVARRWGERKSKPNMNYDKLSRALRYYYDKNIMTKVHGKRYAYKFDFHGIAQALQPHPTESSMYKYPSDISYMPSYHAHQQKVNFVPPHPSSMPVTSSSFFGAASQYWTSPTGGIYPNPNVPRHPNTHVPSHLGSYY
Summary of the method: (§1)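 Beads coated with glutathione captured GST-fused human transcription factors that had been expressed in yeast, and the factors were then given DNA barcodes and pooled with a tag-only sample. The pools were incubated with 200 nmole of a random double-stranded 16-mer DNA library in Tris/NaCl/DTT/glycerol buffer for 30 min at room temperature, washed, crosslinked with 0.1% formaldehyde and proximity-ligated with BsaI/T4 ligase at 37 °C for 1 h. PCR amplification and Illumina NextSeq500 sequencing came last. Binding signal is each hexamer's read frequency for a factor divided by its frequency for the tag-only sample.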

[2] = target: T2, ELK1 (Homo sapiens, UniProt P19419 1-428)
T2 sequence: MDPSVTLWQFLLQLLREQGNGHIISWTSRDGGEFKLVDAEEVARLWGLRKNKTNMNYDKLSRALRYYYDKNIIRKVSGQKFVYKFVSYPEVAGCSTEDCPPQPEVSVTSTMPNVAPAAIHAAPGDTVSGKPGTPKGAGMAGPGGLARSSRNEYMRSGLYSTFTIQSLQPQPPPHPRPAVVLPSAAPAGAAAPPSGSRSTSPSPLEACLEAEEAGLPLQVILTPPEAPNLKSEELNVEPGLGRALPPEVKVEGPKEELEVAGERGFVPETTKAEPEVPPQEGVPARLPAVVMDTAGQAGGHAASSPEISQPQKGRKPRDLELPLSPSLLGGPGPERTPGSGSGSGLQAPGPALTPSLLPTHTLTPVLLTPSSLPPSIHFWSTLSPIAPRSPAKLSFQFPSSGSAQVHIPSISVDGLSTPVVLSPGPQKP
Summary of the method: as §1

[3] = target: T3, GABPA (Homo sapiens, UniProt Q06546 1-454)
T3 sequence: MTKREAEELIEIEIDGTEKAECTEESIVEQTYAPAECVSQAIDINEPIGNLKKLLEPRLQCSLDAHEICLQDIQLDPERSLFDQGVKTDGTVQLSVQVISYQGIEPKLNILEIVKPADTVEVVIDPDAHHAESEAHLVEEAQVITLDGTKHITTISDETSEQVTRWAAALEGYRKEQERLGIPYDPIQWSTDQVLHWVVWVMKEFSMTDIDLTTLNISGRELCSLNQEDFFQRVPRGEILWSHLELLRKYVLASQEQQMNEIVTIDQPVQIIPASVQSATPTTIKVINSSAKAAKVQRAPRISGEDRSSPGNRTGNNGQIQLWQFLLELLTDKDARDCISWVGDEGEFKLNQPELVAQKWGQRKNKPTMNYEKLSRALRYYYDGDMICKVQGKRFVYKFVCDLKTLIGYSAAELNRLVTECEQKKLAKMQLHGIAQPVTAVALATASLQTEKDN
Summary of the method: as §1

[4] = target: T4, ERG (Homo sapiens, UniProt P11308 1-479)
T4 sequence: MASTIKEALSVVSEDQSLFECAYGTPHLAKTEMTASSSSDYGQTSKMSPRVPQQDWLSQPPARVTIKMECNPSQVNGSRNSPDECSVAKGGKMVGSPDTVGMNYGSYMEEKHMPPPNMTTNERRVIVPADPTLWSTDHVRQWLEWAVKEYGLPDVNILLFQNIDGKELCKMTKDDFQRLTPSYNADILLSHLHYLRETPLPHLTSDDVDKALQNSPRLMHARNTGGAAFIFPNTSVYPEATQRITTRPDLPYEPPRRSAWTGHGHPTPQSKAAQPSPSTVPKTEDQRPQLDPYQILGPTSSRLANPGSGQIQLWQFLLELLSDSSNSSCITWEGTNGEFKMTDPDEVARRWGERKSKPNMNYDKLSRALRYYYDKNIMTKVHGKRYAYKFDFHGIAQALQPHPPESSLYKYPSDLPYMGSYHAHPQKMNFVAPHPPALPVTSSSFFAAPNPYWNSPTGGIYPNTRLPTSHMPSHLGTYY
Summary of the method: as §1

[5] = target: ELF1 (Homo sapiens, UniProt P32519 1-619)
Summary of the method: as §1

[6] = target: T5, EHF (Homo sapiens, UniProt Q9NZC4 1-300)
T5 sequence: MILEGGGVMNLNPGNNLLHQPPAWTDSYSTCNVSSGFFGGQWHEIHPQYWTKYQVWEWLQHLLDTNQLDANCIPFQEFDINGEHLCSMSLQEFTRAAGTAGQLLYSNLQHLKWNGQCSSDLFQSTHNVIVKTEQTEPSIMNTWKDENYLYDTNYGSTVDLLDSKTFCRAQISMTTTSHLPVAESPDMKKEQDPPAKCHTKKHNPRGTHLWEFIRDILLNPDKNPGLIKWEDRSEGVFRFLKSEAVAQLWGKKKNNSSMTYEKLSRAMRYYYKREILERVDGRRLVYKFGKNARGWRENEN
Summary of the method: as §1

[7] = target: SPI1 (Homo sapiens, UniProt P17947 1-270)
Summary of the method: as §1

[8] = target: SPIB (Homo sapiens, UniProt Q01892 1-262)
Summary of the method: as §1

[9] = target: T6, ELK3 (Homo sapiens, UniProt P41970 1-407)
T6 sequence: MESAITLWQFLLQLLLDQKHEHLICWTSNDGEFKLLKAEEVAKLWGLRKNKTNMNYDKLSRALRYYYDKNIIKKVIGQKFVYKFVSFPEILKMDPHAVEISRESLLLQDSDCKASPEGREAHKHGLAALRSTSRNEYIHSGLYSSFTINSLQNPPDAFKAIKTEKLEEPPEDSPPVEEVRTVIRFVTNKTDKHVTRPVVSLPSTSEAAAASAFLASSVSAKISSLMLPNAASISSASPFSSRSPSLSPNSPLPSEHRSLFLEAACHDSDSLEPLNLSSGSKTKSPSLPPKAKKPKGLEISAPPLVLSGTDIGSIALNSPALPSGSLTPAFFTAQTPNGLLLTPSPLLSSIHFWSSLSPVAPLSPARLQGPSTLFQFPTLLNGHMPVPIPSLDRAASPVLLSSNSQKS
Summary of the method: as §1

[10] = target: T7, FEV (Homo sapiens, UniProt Q99581 1-238)
T7 sequence: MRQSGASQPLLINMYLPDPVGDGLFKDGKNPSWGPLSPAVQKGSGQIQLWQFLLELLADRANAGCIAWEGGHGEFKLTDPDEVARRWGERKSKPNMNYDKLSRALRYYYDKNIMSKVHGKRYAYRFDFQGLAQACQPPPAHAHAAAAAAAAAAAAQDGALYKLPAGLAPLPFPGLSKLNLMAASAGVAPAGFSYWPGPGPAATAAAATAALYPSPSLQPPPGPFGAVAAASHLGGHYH
Summary of the method: as §1

[11] = target: ETV5 (Homo sapiens, UniProt P41161 1-510)
Summary of the method: as §1

[12] = target: T8, SPIC (Homo sapiens, UniProt Q8N5J4 1-248)
T8 sequence: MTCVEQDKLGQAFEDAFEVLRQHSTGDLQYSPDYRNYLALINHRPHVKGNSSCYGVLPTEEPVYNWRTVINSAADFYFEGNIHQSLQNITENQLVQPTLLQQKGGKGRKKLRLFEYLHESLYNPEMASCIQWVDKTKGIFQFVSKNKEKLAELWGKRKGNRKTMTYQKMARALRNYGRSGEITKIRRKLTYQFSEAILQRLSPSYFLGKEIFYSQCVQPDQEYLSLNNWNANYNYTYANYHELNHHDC
Summary of the method: as §1

[13] = target: ELF4 (Homo sapiens, UniProt Q99607 1-663)
Summary of the method: as §1

[14] = target: T9, ELK4 (Homo sapiens, UniProt P28324-2 1-405)
T9 sequence: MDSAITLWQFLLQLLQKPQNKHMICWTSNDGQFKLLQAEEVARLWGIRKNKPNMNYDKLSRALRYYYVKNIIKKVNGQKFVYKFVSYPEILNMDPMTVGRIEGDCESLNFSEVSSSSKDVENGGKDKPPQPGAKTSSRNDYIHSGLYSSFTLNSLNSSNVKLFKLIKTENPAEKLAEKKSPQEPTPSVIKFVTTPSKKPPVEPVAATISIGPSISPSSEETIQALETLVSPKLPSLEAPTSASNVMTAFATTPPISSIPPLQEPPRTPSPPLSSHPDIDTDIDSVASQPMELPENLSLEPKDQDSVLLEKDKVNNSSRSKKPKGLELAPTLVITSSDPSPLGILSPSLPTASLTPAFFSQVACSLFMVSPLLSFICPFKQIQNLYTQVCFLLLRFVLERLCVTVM
Summary of the method: as §1

[15] = target: T10, ETV2 (Homo sapiens, UniProt O00321 1-342)
T10 sequence: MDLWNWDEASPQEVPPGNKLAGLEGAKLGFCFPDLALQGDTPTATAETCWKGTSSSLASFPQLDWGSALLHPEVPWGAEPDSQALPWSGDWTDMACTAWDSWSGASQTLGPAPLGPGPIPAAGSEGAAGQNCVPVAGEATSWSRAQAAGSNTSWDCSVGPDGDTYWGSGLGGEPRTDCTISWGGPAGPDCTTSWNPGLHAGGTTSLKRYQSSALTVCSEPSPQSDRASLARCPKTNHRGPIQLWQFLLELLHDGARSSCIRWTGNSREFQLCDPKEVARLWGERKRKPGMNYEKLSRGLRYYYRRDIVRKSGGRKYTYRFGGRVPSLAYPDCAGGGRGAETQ
Summary of the method: as §1

[16] = target: T11, ELF3 (Homo sapiens, UniProt P78545 1-371)
T11 sequence: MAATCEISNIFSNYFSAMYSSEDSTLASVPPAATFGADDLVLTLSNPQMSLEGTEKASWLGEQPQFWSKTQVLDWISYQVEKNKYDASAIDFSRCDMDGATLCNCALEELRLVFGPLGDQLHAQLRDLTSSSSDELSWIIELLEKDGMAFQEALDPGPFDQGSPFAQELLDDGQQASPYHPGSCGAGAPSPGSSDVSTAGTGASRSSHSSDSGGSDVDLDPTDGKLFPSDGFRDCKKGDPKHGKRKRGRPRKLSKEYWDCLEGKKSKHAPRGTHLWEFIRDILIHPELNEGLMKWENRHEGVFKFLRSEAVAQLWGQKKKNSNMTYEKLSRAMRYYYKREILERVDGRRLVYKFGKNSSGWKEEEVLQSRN
Summary of the method: as §1

[17] = target: ETV1 (Homo sapiens, UniProt P50549 1-477)
Summary of the method: as §1

Sequence of SPIB (Q01892 whole entry): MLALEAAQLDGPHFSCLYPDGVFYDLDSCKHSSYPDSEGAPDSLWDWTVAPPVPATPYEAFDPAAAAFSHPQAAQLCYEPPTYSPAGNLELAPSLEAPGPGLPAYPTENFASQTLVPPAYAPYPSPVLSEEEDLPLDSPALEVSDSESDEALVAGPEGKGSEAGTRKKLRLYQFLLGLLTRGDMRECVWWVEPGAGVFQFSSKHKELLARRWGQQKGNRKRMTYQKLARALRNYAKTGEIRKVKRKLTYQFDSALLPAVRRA
Sequence of ELF1 (P32519 whole entry): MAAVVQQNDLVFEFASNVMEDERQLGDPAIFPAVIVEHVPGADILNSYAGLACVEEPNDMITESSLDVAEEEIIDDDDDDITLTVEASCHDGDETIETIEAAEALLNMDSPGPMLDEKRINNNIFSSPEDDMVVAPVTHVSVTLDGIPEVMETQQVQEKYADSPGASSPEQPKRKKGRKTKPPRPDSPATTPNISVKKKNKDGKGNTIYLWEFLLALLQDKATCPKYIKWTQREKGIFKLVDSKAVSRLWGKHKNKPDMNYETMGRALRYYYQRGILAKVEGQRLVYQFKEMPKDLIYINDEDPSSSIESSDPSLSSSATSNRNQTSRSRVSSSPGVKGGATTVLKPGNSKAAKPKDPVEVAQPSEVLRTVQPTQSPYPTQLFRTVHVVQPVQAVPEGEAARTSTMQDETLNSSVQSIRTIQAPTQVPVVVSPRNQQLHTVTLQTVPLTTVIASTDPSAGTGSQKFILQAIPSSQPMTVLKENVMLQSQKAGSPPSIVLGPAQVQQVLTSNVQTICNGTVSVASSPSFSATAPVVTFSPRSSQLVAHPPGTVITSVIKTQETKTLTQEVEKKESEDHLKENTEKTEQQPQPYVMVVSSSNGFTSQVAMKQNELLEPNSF
Sequence of ELF4 (Q99607 whole entry): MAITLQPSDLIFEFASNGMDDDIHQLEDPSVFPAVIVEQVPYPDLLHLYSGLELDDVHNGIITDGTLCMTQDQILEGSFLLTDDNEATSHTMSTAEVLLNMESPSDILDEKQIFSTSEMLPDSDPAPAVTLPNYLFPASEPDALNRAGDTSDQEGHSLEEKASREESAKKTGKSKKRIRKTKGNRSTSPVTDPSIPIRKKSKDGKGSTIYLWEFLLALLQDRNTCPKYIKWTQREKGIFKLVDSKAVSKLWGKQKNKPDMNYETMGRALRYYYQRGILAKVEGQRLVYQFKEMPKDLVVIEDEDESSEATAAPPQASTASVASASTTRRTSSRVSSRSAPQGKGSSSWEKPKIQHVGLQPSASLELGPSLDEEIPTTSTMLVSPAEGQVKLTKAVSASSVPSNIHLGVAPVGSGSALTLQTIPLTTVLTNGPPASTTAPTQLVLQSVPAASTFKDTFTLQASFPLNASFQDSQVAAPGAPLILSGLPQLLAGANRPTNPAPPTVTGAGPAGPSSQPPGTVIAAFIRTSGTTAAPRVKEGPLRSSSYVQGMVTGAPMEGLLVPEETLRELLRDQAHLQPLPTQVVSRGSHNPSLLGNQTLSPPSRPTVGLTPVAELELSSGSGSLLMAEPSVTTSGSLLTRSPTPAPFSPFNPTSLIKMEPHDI
Sequence of ETV5 (P41161 whole entry): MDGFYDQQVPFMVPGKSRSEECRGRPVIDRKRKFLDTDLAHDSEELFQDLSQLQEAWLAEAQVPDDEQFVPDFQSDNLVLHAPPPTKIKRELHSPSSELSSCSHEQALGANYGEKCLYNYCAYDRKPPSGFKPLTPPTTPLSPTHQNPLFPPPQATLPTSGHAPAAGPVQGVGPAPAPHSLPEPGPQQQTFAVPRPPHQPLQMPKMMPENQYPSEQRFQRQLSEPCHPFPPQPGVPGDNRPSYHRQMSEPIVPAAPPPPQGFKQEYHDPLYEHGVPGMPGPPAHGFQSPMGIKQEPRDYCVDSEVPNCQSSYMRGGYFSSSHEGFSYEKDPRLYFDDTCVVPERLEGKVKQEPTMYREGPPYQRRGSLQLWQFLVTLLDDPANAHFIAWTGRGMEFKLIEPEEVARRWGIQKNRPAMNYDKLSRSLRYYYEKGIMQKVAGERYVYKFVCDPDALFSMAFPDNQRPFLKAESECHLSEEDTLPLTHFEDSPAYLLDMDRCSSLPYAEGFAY
Sequence of ETV1 (P50549 whole entry): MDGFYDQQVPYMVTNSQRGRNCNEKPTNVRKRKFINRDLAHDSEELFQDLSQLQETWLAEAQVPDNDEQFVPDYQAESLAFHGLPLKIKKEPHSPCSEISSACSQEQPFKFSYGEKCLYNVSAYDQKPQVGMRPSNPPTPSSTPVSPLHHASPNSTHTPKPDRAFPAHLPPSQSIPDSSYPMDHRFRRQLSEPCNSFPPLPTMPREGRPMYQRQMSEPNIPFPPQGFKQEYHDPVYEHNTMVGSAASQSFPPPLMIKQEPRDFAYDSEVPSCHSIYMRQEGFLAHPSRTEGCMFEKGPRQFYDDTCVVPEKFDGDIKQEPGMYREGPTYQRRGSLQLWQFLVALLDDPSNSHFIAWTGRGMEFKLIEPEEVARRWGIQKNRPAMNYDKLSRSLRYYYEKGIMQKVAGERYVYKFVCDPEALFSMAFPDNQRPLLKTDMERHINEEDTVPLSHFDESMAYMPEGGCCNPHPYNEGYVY

Row | Sequence | binding signal [1] | binding signal [2] | binding signal [3] | binding signal [4] | binding signal [5] | binding signal [6] | binding signal [7] | binding signal [8] | binding signal [9] | binding signal [10] | binding signal [11] | binding signal [12] | binding signal [13] | binding signal [14] | binding signal [15] | binding signal [16] | binding signal [17]
1 | TGTGCC | 1.17 fold enrichment (6-mer frequency, TF over GST control) | 1.2 fold enrichment (6-mer frequency, TF over GST control) | 1.07 fold enrichment (6-mer frequency, TF over GST control) | 1.17 fold enrichment (6-mer frequency, TF over GST control) | 1.21 fold enrichment (6-mer frequency, TF over GST control) | 1.02 fold enrichment (6-mer frequency, TF over GST control) | 1.06 fold enrichment (6-mer frequency, TF over GST control) | 1.04 fold enrichment (6-mer frequency, TF over GST control) | 1.3 fold enrichment (6-mer frequency, TF over GST control) | 1.2 fold enrichment (6-mer frequency, TF over GST control) | 1.21 fold enrichment (6-mer frequency, TF over GST control) | 1.12 fold enrichment (6-mer frequency, TF over GST control) | 1.17 fold enrichment (6-mer frequency, TF over GST control) | 1.32 fold enrichment (6-mer frequency, TF over GST control) | 1.23 fold enrichment (6-mer frequency, TF over GST control) | 1.03 fold enrichment (6-mer frequency, TF over GST control) | 1.05 fold enrichment (6-mer frequency, TF over GST control)
2 | AGTGTT | 1.05 fold enrichment (6-mer frequency, TF over GST control) | 1.16 fold enrichment (6-mer frequency, TF over GST control) | 1.14 fold enrichment (6-mer frequency, TF over GST control) | 1.15 fold enrichment (6-mer frequency, TF over GST control) | 1.08 fold enrichment (6-mer frequency, TF over GST control) | 1.02 fold enrichment (6-mer frequency, TF over GST control) | 1.32 fold enrichment (6-mer frequency, TF over GST control) | 1.15 fold enrichment (6-mer frequency, TF over GST control) |  | 1.02 fold enrichment (6-mer frequency, TF over GST control) | 1.06 fold enrichment (6-mer frequency, TF over GST control) | 1.18 fold enrichment (6-mer frequency, TF over GST control) | 1.05 fold enrichment (6-mer frequency, TF over GST control) | 1.08 fold enrichment (6-mer frequency, TF over GST control) | 1.07 fold enrichment (6-mer frequency, TF over GST control) | 1.26 fold enrichment (6-mer frequency, TF over GST control) | 1.06 fold enrichment (6-mer frequency, TF over GST control)
3 | GTACAA | 1.05 fold enrichment (6-mer frequency, TF over GST control) | 1.08 fold enrichment (6-mer frequency, TF over GST control) | 1.01 fold enrichment (6-mer frequency, TF over GST control) | 1.11 fold enrichment (6-mer frequency, TF over GST control) | 1.11 fold enrichment (6-mer frequency, TF over GST control) | 1.26 fold enrichment (6-mer frequency, TF over GST control) | 1.06 fold enrichment (6-mer frequency, TF over GST control) | 1.04 fold enrichment (6-mer frequency, TF over GST control) | 1.02 fold enrichment (6-mer frequency, TF over GST control) | 1.11 fold enrichment (6-mer frequency, TF over GST control) | 1.08 fold enrichment (6-mer frequency, TF over GST control) | 1.12 fold enrichment (6-mer frequency, TF over GST control) | 1.09 fold enrichment (6-mer frequency, TF over GST control) | 1.18 fold enrichment (6-mer frequency, TF over GST control) | 1.19 fold enrichment (6-mer frequency, TF over GST control) | 1.08 fold enrichment (6-mer frequency, TF over GST control) | 1.09 fold enrichment (6-mer frequency, TF over GST control)
